# The panel holds about 83,000 compounds, 20% with a hit somewhere; the sample as a whole holds those more often.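 Assay: single dose, 48 h. Readout: percent growth (0 = no net growth; negative = cell death). Active: <10.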 Unmarked numbers belong to inactive results. The source made the active and inactive calls.
# Test system: MDA-MB-231 breast
# Assay: NCI-60 one-dose screen, 48 h (100 = growth as untreated, 0 = no growth, -100 = all killed)
# Settings: 10 µM unless noted
row,SMILES,growth
1,O=C(Nc1ncc(Cc2ccccc2)s1)c1sc2ccccc2c1Cl,55.5%
2,Cc1ccccc1N1CCN(C(=S)c2ccccc2)CC1,93.9%
3,CC(C)(C)c1ccc(S(=O)(=O)Oc2ccc(-c3sc4cc(OS(=O)(=O)c5ccc(C(C)(C)C)cc5)ccc4c3C(=O)c3ccc(OCCN4CCCCC4)cc3)cc2)cc1,103%
4,CCn1cc(C(=O)N/N=C/c2ccccc2)c(=O)c2cc(F)c(N3CCNC(C)C3)c(F)c21 (stereo unspecified),-70.4% (active)
5,COC1/C=C/OC2(C)Oc3c(C)c(O)c4c(O)c(c(/C=N/N(c5ccccc5)c5ccccc5)c(O)c4c3C2=O)NC(=O)C(C)=C/C=C/C(C)C(O)C(C)C(O)C(C)C(OC(C)=O)C1C (stereo unspecified),90.9%
6,CS(=O)(=O)c1ccc(-c2nc3ccccc3n2CC(=O)N/N=C/c2ccccc2)cc1,97.6%
7,CC(=O)O[C@H]1CC[C@]2(C)[C@H]3CC=C4[C@@H]5CC(C)(C)CC[C@]5(C(=O)N5CCN(CCC#N)CC5)CC[C@@]4(C)[C@]3(C)CC[C@H]2C1(C)C,48.5%
8,C[N+]1=C(/C=C/c2ccccc2Cl)C(C)(C)c2ccccc21,98%
9,COC(=O)/C=C1/SC(=Nc2ccc(F)cc2)N(CCc2c[nH]c3ccc(O)cc23)C1=O,59.3%
10,Cc1c2ccccc2nc2cc3c(cc12)[C@H]1CC[C@]2(C)C(=O)CC[C@H]2[C@@H]1CC3,91.6%
11,O=C(/C=C/C12c3ccccc3C(c3ccccc31)C1C(=O)NC(=O)C12)c1ccco1 (stereo unspecified),40.3%

# Source: PubChem BioAssay (NCI)
